Measurements reported in PubChem BioAssay (NCI).
Several values for one entry are separate records, joined by “and”; a condition that tells them apart may be missing. Identical values can stand only once. Compounds without any hit were thinned out: in the full panel of roughly 79,000, 15% have a hit. No stated cut-off is given here; in the data, active means growth inhibition above about 70%; inactive means the rest.

Assays:
[1] = NCI Yeast Anticancer Drug Screen. Data for the rad50 strain (AID 155);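 further: 0% = growth of vehicle-only cultures of the same strain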; conditions: S. cerevisiae rad50 strain growth inhibition, hits give high values; at 50.0 µM unless noted
Summary of the method: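 Vehicle-treated cultures provide the reference for the growth inhibition reported for compound-exposed, repair-deficient yeast.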

[2] = NCI Yeast Anticancer Drug Screen. Data for the mec2-1 strain (AID 157); conditions: S. cerevisiae mec2-1 strain, hits give high values; at 50.0 µM unless noted
Summary of the method: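 Readout is yeast growth inhibition, normalised to vehicle-treated controls, in the mec2-1 strain exposed to compound.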

[3] = NCI Yeast Anticancer Drug Screen. Data for the sgs1 mgt1 strain (AID 161);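 further: 0% = growth of cultures given vehicle only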; conditions: S. cerevisiae sgs1 mgt1 strain, hits give high values; at 50.0 µM unless noted
Summary of the method: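 Compounds are added to genetically altered yeast, and growth is compared with cultures given vehicle alone to give percent inhibition.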

[4] = NCI Yeast Anticancer Drug Screen. Data for the cln2 rad14 strain (AID 165);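 further: 0% = growth equal to vehicle treated cultures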; conditions: S. cerevisiae cln2 rad14 strain, hits give high values; at 50.0 µM unless noted
Summary of the method: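 Relative to vehicle controls, growth inhibition of compound-treated cln2 rad14 yeast was recorded.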

[5] = NCI Yeast Anticancer Drug Screen. Data for the bub3 strain (AID 167); conditions: S. cerevisiae bub3 mutant strain, hits give high values; at 50.0 µM unless noted
Summary of the method: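 Mutant yeast screening strain plus compound; vehicle-treated cultures serve as the 0% inhibition reference.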

[6] = NCI Yeast Anticancer Drug Screen. Data for the mlh1 rad18 strain (AID 175); conditions: S. cerevisiae mlh1 rad18 strain growth inhibition, hits give high values; at 50.0 µM unless noted
Summary of the method: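 Test agents were incubated with a yeast strain of defined genotype (DNA damage repair defect). Inhibition of growth was derived by comparison with vehicle-exposed cultures.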

Measured: growth inhibition

C=CCCCCCCC=C
inactive: [1] -23.6% | [2] -43% | [3] -4.1% | [4] 2.45% | [5] -34.2% | [6] -19.4%

O=c1[nH]c(=O)c2nc3c(=O)[nH]c(=O)[nH]c3nc2[nH]1
inactive: [1] -14.2% | [2] -21.1% | [3] 0.95% | [4] -5.95% | [5] 2.65% | [6] -27.1%

CC(=O)[CH-]C(=O)c1ccccc1.CC(=O)[CH-]C(=O)c1ccccc1.CC1(C)OCC(C2OC3OC(C)(C)OC3C2[O-])O1.CC1(C)OCC(C2OC3OC(C)(C)OC3C2[O-])O1.[Ti+4] (stereo unspecified)
inactive: [1] 29.9% | [2] 5.65% | [3] 14.8% | [4] 14.9% | [5] 27.9% | [6] 20.2%

C/C(=C\c1ccccc1)c1ccccn1
inactive: [1] -2.25% and -1.9% | [2] -4.6% and -17.4% | [3] -6.25% and 10.8% | [4] -68.8% and -22.6% | [5] -19.1% and 15.2% | [6] -7.4% and 8.3%

Cc1ccc(C)n1-n1c(Cc2ccccc2)n[nH]c1=O
inactive: [1] -21.8% | [2] -19.3% | [3] -15.1% | [4] 2.75% | [5] -31.8% | [6] -12.7%

CN(C)/N=C(\CBr)c1ccc([N+](=O)[O-])cc1
inactive: [1] -1.8% | [2] 4.9% | [3] 6.75% | [4] 11.2% | [5] -3% | [6] 5.4%

C1CCC2=NCCCN2CC1
inactive: [1] -13.8% | [2] -23% | [3] 10.6% | [4] -4.8% | [5] 11.8% | [6] -1%

O=C(O)C1C2CCCC21 (stereo unspecified)
inactive: [1] -10.8% | [2] 30.2% | [3] -4.75% | [4] 25.9% | [5] 2% | [6] 0.8%

O=S1(=O)C2C=CC1C(Br)C(Br)CC2 (stereo unspecified)
inactive: [1] -9.4% | [2] 13.9% | [3] 26.8% | [4] 12% | [5] -0.15% | [6] 20.4%

CCc1ccc(NN=Nc2ccccc2C#N)cc1
inactive: [1] 8.1% | [2] 15.8% | [3] 16.2% | [4] -12.7% | [5] -1.65% | [6] 16.8%

N#CC(C(=O)NN)C1CCCCC1 (stereo unspecified)
inactive: [1] -0.85% | [2] -22% | [3] -2.95% | [4] -0.1% | [5] -33.8% | [6] -11.7%

NCCCC(=S)S
inactive: [1] -4.35% | [2] 12.6% | [3] -0.75% | [4] 12.8% | [5] 13.8% | [6] 13.4%

COC1(OC)C(C#N)=C(c2ccccc2)C1(OC)OC
inactive: [1] -8% | [2] -6.25% | [3] -6.5% | [4] -19.9% | [5] -14% | [6] -6.8%

CC1C(c2ccccc2)OCCN1C(N)=S (stereo unspecified)
inactive: [1] 21.9% | [2] 1% | [3] 52.4% | [4] 17.9% | [5] 24.1% | [6] 23.3%

CC1C(=O)C(c2cccs2)(C2CCCCC2)CC[N+]1(C)C (stereo unspecified)
inactive: [1] 0% | [2] 4.5% | [3] -6.05% | [4] -19.1% | [5] 1.25% | [6] 17.4%

C=CC(C)(C)c1c(OC)cc(-c2ccccc2)oc1=O
inactive: [1] -7.65% | [2] -34.4% | [3] 29.6% | [4] -23% | [5] 20.6% | [6] -9.9%

CCSC(=O)C(F)(F)F
inactive: [1] -9.95% | [2] -47.9% | [3] -51.4% | [4] -1.2% | [5] -18.1% | [6] -25.6%

O=C(CCCCCCCC(=O)NO)NO
inactive: [1] -10.8% | [2] 6.6% | [3] 12.8% | [4] 3.65% | [5] 2.5% | [6] -9.4%

Cc1[nH]c(=O)nc(N/N=C/c2ccc(Cl)cc2)c1C(=O)NC(C)(CO)CO
inactive: [1] -30.6% | [2] -14.6% | [3] -43.5% | [4] -10.4% | [5] 16.7% | [6] -3.45%

NNC(=O)CCC(=O)O
inactive: [1] 0.75% | [2] -0.5% | [3] 1.7% | [4] -3.6% | [5] 12.7% | [6] -15.6%

Cc1ccc(C(C)C)cc1NC(=O)c1ccc([N+](=O)[O-])cc1
inactive: [1] -5.15% | [2] 16.4% | [3] 16.9% | [4] -5.8% | [5] 2.6% | [6] 21.6%

Cc1ccc(OCc2ccc([N+](=O)[O-])cc2)cc1
inactive: [1] 1.8% | [2] -12.2% | [3] -12.6% | [4] 13.9% | [5] -16.4% | [6] -16.8%

O=C(O)CCN(CCCCN(CCC(=O)O)CCC(=O)O)CCC(=O)O
inactive: [1] 4.7% | [2] 7.05% | [3] -10.7% | [4] 1.4% | [5] 1.25% | [6] -4.15%

NCC(=O)c1ccc(CCC(=O)O)cc1
inactive: [1] 3.1% | [2] -0.25% | [3] -0.75% | [4] 0.25% | [5] 6.3% | [6] 2.6%

CCOC(=O)C1CC2OC2CC1C(=O)OCC (stereo unspecified)
inactive: [1] 0.55% | [2] -36.9% | [3] -15.2% | [4] 12.4% | [5] -1.9% | [6] -33.2%

O=C1CCCC2CCCC(=O)N12
inactive: [1] -1.35% | [2] -0.85% | [3] -0.4% | [4] 8.9% | [5] 1% | [6] -9.7%

OC1CSc2nc3ccccc3n2C1 (stereo unspecified)
inactive: [1] 17.6% | [2] 9.25% | [3] 12.3% | [4] 9.7% | [5] 20.8% | [6] 38.9%

COc1ccccc1OC(=O)c1ccc(Cl)cc1
inactive: [1] 2.2% | [2] -17.6% | [3] 18.7% | [4] -63.9% | [5] 1.35% | [6] 0.75%

Cc1ccc2c(c1)P(=O)(O)c1cc(C)ccc1S2
inactive: [1] -12.4% | [2] -16.6% | [3] 14.4% | [4] 22.4% | [5] -4.05% | [6] 19.7%

O=[N+]([O-])c1ccc(CC(Cl)c2ccccc2)cc1 (stereo unspecified)
inactive: [1] 40.8% | [2] 2.35% | [3] 39.5% | [4] -19.1% | [5] 29.8% | [6] 63%

COc1cc(C(=O)O)cc(I)c1OC
inactive: [1] -3.3% | [2] 25.1% | [3] 3.95% | [4] -15.4% | [5] -4.55% | [6] -8.95%

O=C1CCC2OC3CCC(=O)N3CN12 (stereo unspecified)
inactive: [1] 9.8% | [2] 8% | [3] 6.55% | [4] -11.3% | [5] 4.95% | [6] -3.6%

CC1=C2CN(C(=O)OCC(C)C)CCC2C2=C(C(=O)c3ccccc3C2=O)C1C (stereo unspecified)
inactive: [1] 1.4% | [2] -3.75% | [3] 39.6% | [4] 14.6% | [5] -12.2% | [6] 44.5%

CN(C)CCC(C#N)c1ccccc1 (stereo unspecified)
inactive: [1] -18.6% | [2] -15.6% | [3] -2.7% | [4] -26.4% | [5] -3.8% | [6] -5.55%

NC(N)=Nc1ccc(-c2ccc(N=C(N)N)cc2)cc1
inactive: [1] -9.35% | [2] 6.4% | [3] 0.85% | [4] -22.2% | [5] -24.9% | [6] -7.95%

Cc1c(Cl)cccc1NC(=O)C(C)NCC(C)C (stereo unspecified)
inactive: [1] -4.4% | [2] -0.2% | [3] -6.05% | [4] -11.7% | [5] 14.8% | [6] -19.6%

CN(C(=O)CCC1OCCO1)c1cc(N)ccc1OCc1ccccc1
inactive: [1] 15.3% | [2] -0.7% | [3] -7.2% | [4] 4.8% | [5] 19.9% | [6] -18.6%

NC(N)=N/N=C(/c1ccccc1)c1ccc(O)cc1O
inactive: [1] 20.2% | [2] -15.7% | [3] -8.5% | [4] 9.7% | [5] -48.6% | [6] 14.5%

CCCCC(CC)CCC(C)O (stereo unspecified)
inactive: [1] -6.75% | [2] -4.75% | [3] 25.6% | [4] -40.4% | [5] -16.8% | [6] -14.7%

CC(=O)CCOC(=O)c1cc([N+](=O)[O-])cc([N+](=O)[O-])c1
inactive: [1] 13.2% | [2] -4.1% | [3] 14.4% | [4] 2.6% | [5] 16.9% | [6] 3%

O=C1NCCN1/N=C/c1ccc([N+](=O)[O-])o1
inactive: [1] 26.4% | [2] 9.35% | [3] 37.5% | [4] -29.9% | [5] 14.4% | [6] 25.9%
